Results filed as inconclusive are left out. A call without a number means that no potency is given here. The source made the active and inactive calls. Calls come from the whole dose curve; as a rule, active = well fitted curve in the direction sought with a large enough effect; inconclusive = small, poorly fitted or top-dose-only effect, or another doubt; inactive = no such curve, though single readings can be large; an effect the other way counts as inactive or inconclusive.
Tests used:
[1] = Quantitative High-Throughput drug screen in 47 multiple myeloma cell lines against the NCATS MIPE library collection: FR4_PLB cell viability assay (AID 1918924; note: nearly all actives have a fitted effect of over 35% in size)
In short: (§1)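 Primary qHTS used for cherry-picking: cells at 500/well, library compounds for 48 h (37C, 5% CO2), luminescent ATP assay.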

[2] = Quantitative High-Throughput drug screen in 47 multiple myeloma cell lines against the NCATS MIPE library collection: EJM_DSMZ cell viability assay (AID 1918926; note: nearly all actives have a fitted effect of over 30% in size)
In short: (§2)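 Luminescent ATP measurement with CellTiter-Glo gives viability, scaled between DMSO-only wells (100%) and media-only wells (0%). Cells, 500 per well, faced library compounds for 48 hours at 37C.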

[3] = Quantitative High-Throughput drug screen in 47 multiple myeloma cell lines against the NCATS MIPE library collection: AMO1_DSMZ cell viability assay (AID 1918927; note: nearly all actives have a fitted effect of over 30% in size)
In short: as §2

[4] = Quantitative High-Throughput drug screen in 47 multiple myeloma cell lines against the NCATS MIPE library collection: Karpas620_DSMZ cell viability assay (AID 1918959); note: nearly all actives have a fitted effect of over 30% in size
In short: as §1

[5] = Quantitative High-Throughput drug screen in 47 multiple myeloma cell lines against the NCATS MIPE library collection: KMM1_JCRB cell viability assay (AID 1918960); note: nearly all actives have a fitted effect of over 30% in size
In short: (§3)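 Here, 48 h treatment with MIPE 4.0 agents at 37 °C preceded an ATP luminescence read. Plating density was 500 cells per well.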

[6] = Quantitative High-Throughput drug screen in 47 multiple myeloma cell lines against the NCATS MIPE library collection: JIM3_ECACC cell viability assay (AID 1918963; note: nearly all actives have a fitted effect of over 35% in size)
In short: as §1

[7] = Quantitative High-Throughput drug screen in 47 multiple myeloma cell lines against the NCATS MIPE library collection: JIM1_ECACC cell viability assay (AID 1918964)
In short: as §2

[8] = Quantitative High-Throughput drug screen in 47 multiple myeloma cell lines against the NCATS MIPE library collection: JJN3_DSMZ cell viability assay (AID 1918966; note: nearly all actives have a fitted effect of over 50% in size)
In short: as §2

[9] = Quantitative High-Throughput drug screen in 47 multiple myeloma cell lines against the NCATS MIPE library collection: H1112_PLB cell viability assay (AID 1918967; note: nearly all actives have a fitted effect of over 30% in size)
In short: as §2

[10] = Quantitative High-Throughput drug screen in 47 multiple myeloma cell lines against the NCATS MIPE library collection: Karpas25_ECACC cell viability assay (AID 1918968; note: nearly all actives have a fitted effect of over 35% in size); conditions: Karpas25 myeloma viability, CellTiter-Glo ATP, 48 h
In short: as §2

[11] = Quantitative High-Throughput drug screen in 47 multiple myeloma cell lines against the NCATS MIPE library collection: KMS12BM_JCRB cell viability assay (AID 1918971); note: nearly all actives have a fitted effect of over 35% in size
In short: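 Viability readout: CellTiter-Glo luminescence following 5 min room-temperature incubation with reagent. Prior exposure: 48 h, 37C, humidified 5% CO2, 500 cells per well.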

[12] = Quantitative High-Throughput drug screen in 47 multiple myeloma cell lines against the NCATS MIPE library collection: KMS12PE_JCRB cell viability assay (AID 1918972); note: nearly all actives have a fitted effect of over 30% in size; for viability: series mostly up to about 46 µM
In short: (§4)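 We plated 500 myeloma cells per well, pinned in MIPE 4.0 compounds, and incubated for 48 hours at 37C. ATP was then quantified with CellTiter-Glo, with DMSO and media-only wells defining 100% and 0%.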

[13] = Quantitative High-Throughput drug screen in 47 multiple myeloma cell lines against the NCATS MIPE library collection: KMS20_JCRB cell viability assay (AID 1918973); note: nearly all actives have a fitted effect of over 45% in size
In short: as §2

[14] = Quantitative High-Throughput drug screen in 47 multiple myeloma cell lines against the NCATS MIPE library collection: Delta47_JCRB cell viability assay (AID 1918925; note: nearly all actives have a fitted effect of over 45% in size)
In short: as §2

[15] = Quantitative High-Throughput drug screen in 47 multiple myeloma cell lines against the NCATS MIPE library collection: ARP1_JJKsccF8 cell viability assay (AID 1918928; note: nearly all actives have a fitted effect of over 40% in size)
In short: as §3

[16] = Quantitative High-Throughput drug screen in 47 multiple myeloma cell lines against the NCATS MIPE library collection: KMS27_JCRB cell viability assay (AID 1918970); note: nearly all actives have a fitted effect of over 30% in size
In short: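 Viability inhibition screen, 48 h compound exposure, luminescent ATP read-out.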

[17] = Quantitative High-Throughput drug screen in 47 multiple myeloma cell lines against the NCATS MIPE library collection: ARD_JJKsccE7 cell viability assay (AID 1918929)
In short: as §2

[18] = Quantitative High-Throughput drug screen in 47 multiple myeloma cell lines against the NCATS MIPE library collection: Karpas417_ECACC cell viability assay (AID 1918961); conditions: Karpas417 myeloma viability, CellTiter-Glo ATP luminescence, 48 h
In short: as §4

[19] = Quantitative High-Throughput drug screen in 47 multiple myeloma cell lines against the NCATS MIPE library collection: KHM11_PLB cell viability assay (AID 1918962); conditions: KHM11 myeloma cell viability, CellTiter-Glo ATP luminescence, 48 h; note: nearly all actives have a fitted effect of over 35% in size
In short: as §1

[20] = Quantitative High-Throughput drug screen in 47 multiple myeloma cell lines against the NCATS MIPE library collection: INA6_PLB cell viability assay (AID 1918965; note: nearly all actives have a fitted effect of over 55% in size); conditions: INA6 myeloma viability, CellTiter-Glo ATP luminescence, 48 h
In short: as §4
Potency is the fitted concentration of half-maximal effect.

Row | SMILES | Potency [1] | Potency [2] | Potency [3] | Potency [4] | Potency [5] | Potency [6] | Potency [7] | Potency [8] | Potency [9] | Potency [10] | Potency [11] | Potency [12] | Potency [13] | Potency [14] | Potency [15] | Potency [16] | Potency [17] | Potency [18] | Potency [19] | Potency [20]
1 | COc1ccc(C(=O)N2CCCC2=O)cc1 | inactive | inactive | inactive | inactive | 1.87 µM (active) | inactive | 3.32 µM (active) | inactive | inactive | 0.935 µM (active) | inactive | inactive | inactive | – | – | – | – | – | – | –
2 | COC(=O)C1=CCCN(C)C1 | inactive | inactive | – | inactive | inactive | inactive | – | – | inactive | 5.9 µM (active) | inactive | inactive | – | inactive | inactive | 3 nM (active) | – | – | – | –
3 | O=C(O)c1nn(Cc2ccc(Cl)cc2Cl)c2ccccc12 | – | inactive | – | – | – | inactive | inactive | inactive | inactive | – | – | inactive | – | – | inactive | inactive | inactive | – | – | –
4 | C[C@@H]1C[C@@H]([C@H](O)CC2CC(=O)NC(=O)C2)C(=O)[C@@H](C)C1 | 743 nM (active) | 3.32 µM (active) | 469 nM (active) | 662 nM (active) | 0.209 µM (active) | 418 nM (active) | 0.148 µM (active) | 187 nM (active) | 1.05 µM (active) | 1.05 µM (active) | 209 nM (active) | 418 nM (active) | 1.66 µM (active) | 743 nM (active) | 52.6 nM (active) | 1050 nM (active) | 166 nM (active) | 469 nM (active) | 372 nM (active) | 118 nM (active)
